ALDH1A1 inh – blocks purified human ALDH1A1 activity; P00352; Purified ALDH1A1, NADH fluorescence, propionaldehyde substrate; Potency, µM (doses to about 75.3 µM), inactives show at the top dose activity, negative = inhibition, usual class: inhibitors; 220,000 tested, 7.3% active; AID 1030; active means well fitted inhibition curve with a large enough effect, not every such curve was filed as active; inconclusive means small, poorly fitted or top-dose-only effect, or another doubt; inactive means no such curve, though single readings can be large or run the other way;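 further: potency means the concentration at half of the fitted maximal effect; plate controls were no enzyme wells and a reference inhibitor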
HPGD block – HPGD (human) dehydrogenase inhibition | Potency, µM, inactives show at the highest dose activity change, negative = inhibition, usual class: inhibitors | 150,000 tested, 4.3% active | purified HPGD, NADH fluorescence kinetic, PGE2 substrate; active means well fitted inhibition curve with a large enough effect, not every such curve was filed as active; inconclusive means small, poorly fitted or top-dose-only effect, or another doubt; inactive means no such curve, though single readings can be large or run the other way; further: potency means the concentration at half of the fitted maximal effect
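NADH formation kinetics: reaction with 30 uM PGE2 and 1 mM NAD+ (final), 20 nM enzyme, Tris-HCl pH 8 with Tween 20, after 15 min compound preincubation at room temperature. Fluorescence change, last versus first of five reads.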
GLA inh pH 4.5 – alpha-galactosidase A (human) inhibition, pH 4.5 | activity change, negative = inhibition, % at 105 µM | 230,000 tested, under 10 active | purified enzyme, 4-MU-alpha-Gal fluorescence, pH 4.5 | P06280 | AID 1467;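 further: 0% = full activity with enzyme and -100% = basal without enzyme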
PNC inhibitor – inhibitors of perinucleolar compartment assembly; PC3M PTB-GFP, PNC prevalence imaging, 16 h; hits give low values; 140,000 tested, 3.1% active; activity change (PNC), negative = inhibition, % at 10 µM;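 active means readout at or below -70, meaning at least 70% loss of cells showing the perinucleolar compartment, a nuclear body marking cancer cells; inconclusive means readout between -30 and a set limit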;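 further: plate controls were DMSO wells for no effect and camptothecin positive control wells for full effect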
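Read-out is percentage of cells bearing a perinucleolar compartment, from automated 20x imaging of fixed, Hoechst-stained PC3M PTB-GFP cells. Cells were seeded 4 h, then exposed 16 h to compound (23 nl of library stock) in duplicate plates.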
ALOX12 inhib – 12-hLO (ALOX12) enzyme inhibition; purified 12-hLO, xylenol orange hydroperoxide absorbance; Potency, µM (highest dose often 57.1 µM), for the others: top-dose activity change, negative = inhibition, hits mostly inhibitors; 150,000 tested, 0.12% active; AID 1452; further: potency means the concentration at half of the fitted maximal effect; nearly all actives have a fitted effect of over 55% in size
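Purified human 12hLO (150 nM), preincubated 15 min with compound, then 40 uM arachidonic acid for 30 min, room temperature, Hepes pH 7.0 with 0.01% Triton X-100. Hydroperoxide detected by ferrous iron/xylenol orange; 573/405 nm absorbance ratio gives reaction progress.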
aGal spleen mod – alpha-galactosidase A (human) modulation; P06280; human spleen homogenate, 4MU-alpha-Gal fluorescence, 40 min; Potency, µM (titrated, usually from 80 µM), for inactives: at the top dose activity change, negative = inhibition, usual class: inhibitors; 240,000 tested, 0.008% active;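 further: potency means the concentration at half of the fitted maximal effect; 0% = enzyme with vehicle and -100% = no enzyme basal signal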
Target sequence (P06280 32-429 limits assumed): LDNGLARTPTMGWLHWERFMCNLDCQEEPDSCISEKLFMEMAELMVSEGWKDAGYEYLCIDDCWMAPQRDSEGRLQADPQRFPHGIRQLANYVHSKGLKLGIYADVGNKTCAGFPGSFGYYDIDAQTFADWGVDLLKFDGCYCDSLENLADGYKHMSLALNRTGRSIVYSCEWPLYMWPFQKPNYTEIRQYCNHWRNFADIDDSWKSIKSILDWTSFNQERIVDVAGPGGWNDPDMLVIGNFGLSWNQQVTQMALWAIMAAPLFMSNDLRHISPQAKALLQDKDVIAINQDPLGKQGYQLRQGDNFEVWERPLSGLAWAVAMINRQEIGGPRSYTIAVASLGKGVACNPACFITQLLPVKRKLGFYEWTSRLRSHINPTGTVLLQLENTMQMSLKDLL
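Human spleen homogenate (1 ug) was the enzyme source, with 4-methylumbelliferyl-alpha-D-galactopyranoside (1 mM final) in pH 5.0 citrate buffer with 0.01% Tween-20. Compounds were titrated; after 40 min at 37C, NaOH/glycine stop, 4-MU fluorescence read; AC50 from Hill fits.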
Numbers without * were called inactive; ? = inconclusive; / = not tested or not shown; [ ] = remark or other dose. Shown are actives, neighbours in structure and some others; about 10% of the full set was active somewhere. Unless noted, the call rests on the fitted dose curve; in most records, active means well fitted curve in the direction sought with a large enough effect; inconclusive means small, poorly fitted or top-dose-only effect, or another doubt; inactive means no such curve, though single readings can be large; an effect the other way counts as inactive or inconclusive. Unless noted, on the % scale 0 is the no-effect control and ±100 the full control effect.

SMILES | ALDH1A1 inh | HPGD block | GLA inh pH 4.5 | PNC inhibitor | ALOX12 inhib | aGal spleen mod
CC1(C)CC(=O)C2=C(C1)OC(N)=C(C#N)C2C#Cc1ccccc1 (stereo not given) | 1µM* | 12.6µM* | -6.7 | -16.5 | -11.0% | -9.4%
O=C(Nc1nc2ccc(F)cc2s1)c1cccs1 | -6.5% | / | 0.4 | / | / | 8.2%
Cc1cccc(-c2noc(CCC(=O)NCC3CCCO3)n2)c1 (stereo not given) | 0.9% | 25.1µM* | 3.1 | 14.7 | 0.5% | 2.2%
O=C1N/C(=C/c2ccc(N3CCOCC3)o2)C(=O)N1c1ccccc1 | 7.08µM* | ? | -13.5 | ? | -10.9% | 3.3%
COc1cccc(/C=N/NC(=O)CCc2c(C)n[nH]c2C)c1O | / | / | -0.8 | / | / | -3.0%
COc1ccccc1CNC(=O)c1cccc(N(C)C)c1 | -13.5% | -27.1% | -9.9 | 59.4 | -1.6% | -5.4%
CC1CCCCN1CCCNC(=O)c1ccc(Cc2nc3ccccc3[nH]2)cc1 (stereo not given) | 3.7% | -1.6% | / | / | 1.4% | /
C(=C\c1ccccc1)/C=N/N1CCN(Cc2ccccc2)CC1 | -12.5% | / | 4.2 | / | / | 2.4%
Cc1nc(-c2ccc(S(=O)(=O)Oc3ccc(Cl)cc3Cl)s2)cs1 | / | / | -2.4 | / | / | -8.0%
O=C(CN1CCN(S(=O)(=O)c2ccccc2)CC1)NC(=O)NCc1ccco1 | / | / | 5.1 | / | / | -2.7%
O=C(Nc1nnc(SCc2ccc(F)cc2)s1)c1ccc2c(c1)C(=O)N(c1ccccc1Cl)C2=O | 1.26µM* | / | 2.6 | / | / | -0.8%
Cc1ccc(NCCC(=O)c2ccccc2)cc1Cl | 3.16µM* | / | / | / | / | 5.5%
COC(=O)C(C(=O)OC)c1ccc(NC(=O)c2cccc(Cl)c2)cc1 | 3.3% | / | 7.4 | / | / | -0.3%
COc1ccccc1C(=O)NC(=S)Nc1ccc(NC(=O)c2ccco2)cc1 | 12.6µM* | / | 3.3 | / | / | 2.9%
COc1ccc(C(=O)Nc2cc(C(=O)c3ccccc3)c(C)oc2=O)cc1 | 20µM* | -11.0% | 0.5 | -6.4 | ? | 10.1%
COCCCN(CCC#N)C(=O)c1c(-c2c(Cl)cccc2Cl)noc1C | 8.3% | / | -6.6 | / | / | 3.5%
COCCNCC(=O)N1CCCCCC1 | 3.98µM* | / | -1.7 | / | / | -2.4%
COc1ccc(C(OCCN2CCC[C@H](C(=O)O)C2)(c2ccc(OC)cc2)c2ccc(OC)cc2)cc1 | / | / | / | / | / | -5.5%
Cc1ccccc1-c1cc(-c2ccccc2O)on1 | 4.9% | 14.1µM* | -1.3 | 6.4 | -7.7% | -15.3%
O=C1Nc2ccccc2/C1=N\c1sc2c(c1C(=O)Nc1ccccc1)CCCC2 | 25.1µM* | -8.9% | -4.5 | 54.6 | -1.4% | -2.2%
COc1ccc(-c2nc3c(c4c2C[C@H](c2ccccc2)OC4)CN(C(=O)NCc2ccco2)CC3)c(C)c1 | 1.78µM* | -6.1% | 5.9 | / | -3.3%[11.4 µM] | 1.1%[17.5 µM]
Nc1c(N(C(=O)Nc2ccc(Cl)c(Cl)c2)C2CCCC2)c(=O)[nH]c(=O)n1Cc1ccccc1 | 7.7% | 0.5% | -2.5 | 32.5 | -2.6% | 12.6%
Cc1ccc(C)c(OCCCC(=O)Nc2nccs2)c1 | 7.1% | -14.9% | 7.3 | 18.2 | 2.8% | 2.2%
Cn1ccc(=S)c2ccccc21 | 7.08µM* | / | 1.3 | / | / | 1.3%

Screening results as filed in PubChem BioAssay.
